Assay outcomes: PubChem, several laboratories
Rev-erbA mod: modulates human Rev-erb alpha binding to DNA; Rev-erbα–FITC-DNA binding, fluorescence polarization, 90 min; activity, % at 10 µM; 0.79% of 370,000 active; AID 1259318;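 active = activity above about 14%, limit read from the data; passing the limit was not always enough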;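 note: 0% = DMSO wells with 35 nM protein and 100% = DMSO wells with 750 nM protein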
Exocytosis inh: lytic granule exocytosis inhibition. 0.66% of 360,000 active. TALL-104 LAMP-1 surface exposure, flow cytometry; cells stimulated with thapsigargin and PMA. inhibition, % at 10 µM;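 active = inhibition above about 55%, limit read from the data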
VLA-4 inh: inhibition in a human VLA-4 binding assay | VLA-4 expressing cells, ligand binding flow cytometry | inhibition, % (about 7 µM as worked out from the volumes in the protocol) | 0.2% of 330,000 active | AID 2557; in the data active = inhibition above about 50%
Target sequence (P13612 whole entry, looked up): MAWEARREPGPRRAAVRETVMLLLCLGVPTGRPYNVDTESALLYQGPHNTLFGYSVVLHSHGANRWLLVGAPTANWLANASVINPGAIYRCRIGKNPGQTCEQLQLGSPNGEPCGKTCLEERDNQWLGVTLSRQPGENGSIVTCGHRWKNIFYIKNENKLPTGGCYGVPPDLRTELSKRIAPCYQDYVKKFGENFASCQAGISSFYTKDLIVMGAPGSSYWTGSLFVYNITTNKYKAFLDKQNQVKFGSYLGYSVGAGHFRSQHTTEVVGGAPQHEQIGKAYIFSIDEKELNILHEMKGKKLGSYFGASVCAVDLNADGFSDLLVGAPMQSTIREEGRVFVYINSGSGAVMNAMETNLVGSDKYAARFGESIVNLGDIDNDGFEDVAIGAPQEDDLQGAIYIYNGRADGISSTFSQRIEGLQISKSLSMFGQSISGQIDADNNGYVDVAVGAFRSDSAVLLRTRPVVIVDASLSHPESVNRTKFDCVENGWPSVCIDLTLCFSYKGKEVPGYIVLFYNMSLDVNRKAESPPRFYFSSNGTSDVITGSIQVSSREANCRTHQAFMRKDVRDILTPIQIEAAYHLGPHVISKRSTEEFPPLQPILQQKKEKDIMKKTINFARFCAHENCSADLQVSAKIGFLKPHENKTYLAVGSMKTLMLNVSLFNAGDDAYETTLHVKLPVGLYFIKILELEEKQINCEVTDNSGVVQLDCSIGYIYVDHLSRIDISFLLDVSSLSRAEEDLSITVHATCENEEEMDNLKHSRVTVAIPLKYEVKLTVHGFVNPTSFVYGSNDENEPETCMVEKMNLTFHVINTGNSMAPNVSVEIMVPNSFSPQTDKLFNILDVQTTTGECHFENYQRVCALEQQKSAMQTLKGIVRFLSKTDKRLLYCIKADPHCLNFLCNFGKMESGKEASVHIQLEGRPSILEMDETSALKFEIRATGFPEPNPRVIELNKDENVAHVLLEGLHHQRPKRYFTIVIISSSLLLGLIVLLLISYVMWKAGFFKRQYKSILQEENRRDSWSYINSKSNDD
PG9 binder: small molecules binding HIV-1 gp120 antibody PG9. TR-FRET gp120-PG9 antibody binding. AID 624416. 0.43% of 360,000 active. inhibition, % at 6.7 µM; in the data active = inhibition above about 8.5%
ABCB6 inh 2: inhibitors of human ABC transporter ABCB6; K562-ABCB6 porphyrin accumulation, flow cytometry, 1 h; hits give low values; fluorescence ratio to DMSO, % at 10 µM; AID 602162; 0.19% of 360,000 active;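 active = fluorescence ratio to DMSO below 75%, the collection mean minus 3 SD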;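 note: signal is porphyrin accumulated inside mitochondria; 100% equals median channel fluorescence of DMSO control wells; lower ratio means ABCB6 inhibition with less porphyrin fluorescence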
Exocytosis CP01: blocks lytic granule exocytosis. inhibition, % at 10 µM. shares compounds with Exocytosis inh. AID 651954. 11% of 1,500 active. TALL-104 cells, LAMP-1 externalization, flow cytometry; stimulated with PMA plus thapsigargin; in the data active = inhibition above about 60%;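 note: 0% = stimulated vehicle wells and 100% = unstimulated wells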
* marks the source's active call; other numbers are inactive results. Sampled rows, rich in hits. Any-hit rate of the full collection: about 2%.

Cc1cc(Br)cn2c(Cc3cccc(Cl)c3)c(-c3ccco3)nc12 was read as Rev-erbA mod -3, Exocytosis inh 56*, PG9 binder -2, ABCB6 inh 2 99 and Exocytosis CP01 22.
For c1ccc(OCCOCCN2CCN(C(c3ccccc3)c3ccccc3)CC2)cc1 the results were Rev-erbA mod -2, Exocytosis inh 59*, VLA-4 inh -20, PG9 binder 1, ABCB6 inh 2 88 and Exocytosis CP01 8.
Screening O=C(COC(=O)c1ccc(Br)cc1)NCCC1=CCCCC1 returned Rev-erbA mod 3, Exocytosis inh -2, VLA-4 inh 3, PG9 binder 0 and ABCB6 inh 2 99.
Screening CC1=Nc2ccccc2/C1=C\c1nc(-c2ccc(F)cc2)oc1O returned Rev-erbA mod 3, Exocytosis inh 76*, VLA-4 inh -118, PG9 binder -3, ABCB6 inh 2 101 and Exocytosis CP01 36.
CCc1ccc2nc(SCC(=O)Nc3ccccc3N3CCOCC3)c(C#N)cc2c1 was read as Rev-erbA mod 8, Exocytosis inh 4, VLA-4 inh -3, PG9 binder 2 and ABCB6 inh 2 96.
For O=C1/C(=C\c2cccs2)Sc2ccc3ccccc3c21 the results were Rev-erbA mod 8, Exocytosis inh 85*, VLA-4 inh -19, PG9 binder -2, ABCB6 inh 2 125 and Exocytosis CP01 -1.
For COc1ccc(N(C)S(=O)(=O)c2cccc(C(=O)Nc3ccc4c(c3)OCCO4)c2)cc1 the results were Rev-erbA mod 2, Exocytosis inh 90*, VLA-4 inh 11, PG9 binder -4, ABCB6 inh 2 91 and Exocytosis CP01 -3.
For Cc1cc(N/N=C/c2ccc(O)cc2)c2cccc(C)c2n1 the results were Rev-erbA mod 2, Exocytosis inh 31, VLA-4 inh 13, PG9 binder -3 and ABCB6 inh 2 98.
N=C1C(=O)OCC1c1ccccc1NC(=O)Nc1ccccc1 (configuration not stated) was read as Rev-erbA mod 6, Exocytosis inh 1, VLA-4 inh 0, PG9 binder -1 and ABCB6 inh 2 100.
For CC(=O)O[C@H]1C[C@@]2(C)[C@@H](C[C@@H](O)C3[C@]2(C)CC[C@H]2[C@H](C)[C@H](O)CC[C@]32C)/C1=C(/CCC=C(C)C)C(=O)O (some centres not stated) the results were Rev-erbA mod 1.
Screening C(=C\c1nc(N2CCCCCC2)c2ccccc2n1)/c1ccccc1 returned Rev-erbA mod -2, Exocytosis inh 58*, VLA-4 inh 11, PG9 binder 0, ABCB6 inh 2 93 and Exocytosis CP01 32.
`Cc1cc(NCc2ccccn2)n2ncc(-c3ccc(Cl)cc3)c2n1` gave Rev-erbA mod -2, Exocytosis inh 82*, VLA-4 inh 3, PG9 binder 1, ABCB6 inh 2 94 and Exocytosis CP01 -12.
COC(=O)[C@]12C[C@H](CC(=O)N3CCSCC3)C(=O)N(Cc3ccco3)C1=C[C@H](C1CCCC1)O[C@@H]2C was read as Rev-erbA mod -3.
`CCCOc1ccccc1NC(=O)/C=C/C(N)=O` gave Rev-erbA mod 4, Exocytosis inh 66*, VLA-4 inh 12, PG9 binder 1, ABCB6 inh 2 98 and Exocytosis CP01 0.
Screening O=C(NCc1ccc(C(F)(F)F)cc1)O[C@H]1CC[C@@]23CCCN2C(=O)CCC[C@H]3C1 returned Rev-erbA mod 3.
CC(NCc1cccc(OCc2ccccc2)c1)C(O)c1ccccc1 (configuration not stated) was read as Rev-erbA mod 1, Exocytosis inh -3, VLA-4 inh -2, PG9 binder 0 and ABCB6 inh 2 101.
Screening COC(=O)Nc1nc2ccc(SC(C)C)cc2[nH]1 returned Rev-erbA mod 2, Exocytosis inh -2, VLA-4 inh 24, PG9 binder -2 and ABCB6 inh 2 98.
For CCCCC(=O)Nc1nc(C)c(-c2csc(Nc3ccccc3OC)n2)s1 the results were Rev-erbA mod 5, Exocytosis inh 57*, VLA-4 inh 5, PG9 binder -2, ABCB6 inh 2 104 and Exocytosis CP01 -14.
For CC(=O)C1=C(C)N(Cc2ccc(F)cc2)C(=S)NC1c1cccc(Cl)c1 (configuration not stated) the results were Rev-erbA mod 4 and PG9 binder -1.
